This is an account of results in PubChem BioAssay (EPA / NIEHS).

For test [1], the target named is Cellular tumor antigen p53 (Homo sapiens) (UniProt P04637). The test can be described thus: TOX21_p53_BLA_p2_ratio: Tox21 HCT-116 p53 Agonism Beta-lactamase Assay, Ratio, Phase 2 (AID 2283592). The essentials: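 An inducible beta-lactamase reporter in HCT116 cells signals p53 pathway activation. After 16 h chemical exposure at 37C, cells load CCF4-AM substrate for 2 h at room temperature; activity is the cleaved/uncleaved emission ratio relative to DMSO.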
Cellular tumor antigen p53 (Homo sapiens), sequence (P04637 whole entry, looked up): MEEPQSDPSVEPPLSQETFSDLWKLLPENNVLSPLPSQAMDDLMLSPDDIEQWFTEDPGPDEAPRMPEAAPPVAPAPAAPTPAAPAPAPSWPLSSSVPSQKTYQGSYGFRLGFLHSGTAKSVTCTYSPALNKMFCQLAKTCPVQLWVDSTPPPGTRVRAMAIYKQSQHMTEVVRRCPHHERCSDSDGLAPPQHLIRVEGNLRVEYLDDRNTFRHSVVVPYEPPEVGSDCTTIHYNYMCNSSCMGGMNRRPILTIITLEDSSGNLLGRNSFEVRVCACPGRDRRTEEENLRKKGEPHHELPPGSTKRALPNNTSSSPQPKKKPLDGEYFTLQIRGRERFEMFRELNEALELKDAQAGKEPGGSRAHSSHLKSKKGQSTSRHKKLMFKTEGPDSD

Test [2] shares this target. The test can be described thus: TOX21_p53_BLA_p3_ratio: Tox21 HCT-116 p53 Agonism Beta-lactamase Assay, Ratio, Phase 3 (AID 2283596). The essentials: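 HCT116 p53-bla cells (4000/well) given compound in DMSO (217-fold dilution) after 5 h, incubated 16 h at 37C. CCF4-AM substrate 2 h at room temperature; 460/530 nm emission ratio, gain fitted against DMSO.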
Test [3] has the same target. As to the kind of experiment: TOX21_p53_BLA_p5_ratio: Tox21 HCT-116 p53 Agonism Beta-lactamase Assay, Ratio, Phase 5 (AID 2283599). In a few lines: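 HCT-116 cells carrying a p53-inducible beta-lactamase reporter were seeded at 4000 cells/well and dosed after 5 h with compound in DMSO (217-fold dilution). After 16 h at 37C, CCF4-AM substrate was added for 2 h, and the 460/530 nm emission ratio was scored as gain-of-signal versus DMSO.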

Test [4] is described as follows: TOX21_p53_BLA_p5_viability: Viability Assessment in the Tox21 HCT-116 p53 Agonism Beta-lactamase Assay, Phase 5 (AID 2283600). In a few lines: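 Counter-readout for cytotoxicity: ATP-dependent luminescence from CellTiter-Glo, read in the beta-lactamase wells after 30 min at RT, following a 16 h compound exposure at 37C.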
The target of test [5] is Cellular tumor antigen p53 (Homo sapiens) (UniProt P04637). As to the kind of experiment: TOX21_p53_BLA_p4_ratio: Tox21 HCT-116 p53 Agonism Beta-lactamase Assay, Ratio, Phase 4 (AID 2283601). The essentials: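 HCT116 cells carrying an inducible beta-lactamase reporter were plated at 4000 cells/well, rested 5 h, then exposed to compounds in DMSO (217-fold dilution) for 16 h at 37C. CCF4-AM substrate was loaded 2 h at room temperature; 460/530 nm emission ratio scored gain-of-signal versus DMSO.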

Test [6] addresses Retinoic acid receptor RXR-alpha (Homo sapiens) (UniProt P19793). The test can be described thus: TOX21_TR_RXR_BLA_Agonist_Followup_ratio: Tox21 Thyroid Hormone Receptor beta Retinoid X Receptor alpha (RXRa) Agonism Beta-lactamase (BLA) Follow-Up Assay, Ratio (AID 2283968). In a few lines:
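This follow-up tests whether responses seen in the TR GH3 luciferase agonist screen are specific, using a GAL4-driven beta-lactamase reporter for RXRa in HEK293T cells. Compound exposure lasts 16 h; signal is the cleaved/uncleaved substrate ratio.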

A short description of test [7]: TOX21_TR_RXR_BLA_Agonist_Followup_viability: Viability Assessment in the Tox21 Thyroid Hormone Receptor beta Retinoid X Receptor alpha (RXRa) Agonism Beta-lactamase (BLA) Follow-Up Assay (AID 2283970). In a few lines: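 In qHTS format, RXRa-bla HEK293T cells (2,500/well) received compound for 16h. ATP content was then measured with CellTiter-Glo, and responses were fitted bidirectionally relative to DMSO controls.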

Several values for one entry are separate records, joined by “and”; a condition that tells them apart may be missing. Equal values may be shown once. Records with an inconclusive call do not appear. Activity calls are given as the source filed them. The calls were made as follows: active = hit-call score of the fitted dose curve at least 0.9, where 1 is the maximum; inconclusive = response in the unintended direction; inactive = score below 0.9.

Retinoic acid receptor RXR-alpha (Homo sapiens), sequence (P19793 whole entry, looked up, the tested form may be a part): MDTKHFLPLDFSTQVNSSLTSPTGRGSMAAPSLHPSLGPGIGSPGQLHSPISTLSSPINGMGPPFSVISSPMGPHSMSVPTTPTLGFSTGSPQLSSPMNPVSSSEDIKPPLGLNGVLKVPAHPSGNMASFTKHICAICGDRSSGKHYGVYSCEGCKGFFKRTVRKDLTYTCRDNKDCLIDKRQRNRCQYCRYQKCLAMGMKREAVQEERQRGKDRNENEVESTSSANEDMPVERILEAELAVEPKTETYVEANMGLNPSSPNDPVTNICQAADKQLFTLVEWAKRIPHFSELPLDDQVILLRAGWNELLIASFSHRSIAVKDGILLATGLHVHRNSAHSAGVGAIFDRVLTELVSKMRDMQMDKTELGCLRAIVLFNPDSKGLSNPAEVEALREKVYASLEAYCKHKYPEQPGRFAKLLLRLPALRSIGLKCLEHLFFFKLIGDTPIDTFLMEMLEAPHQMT

Consider `O=Cc1ccc(Cl)cc1Cl`, for which the outcome in test [1], in test [2], in test [3], in test [4] and in test [5] was inactive.

As to `CCOc1cc(OP(=S)(OC)OC)nc(CC)n1`, the outcome in test [1], in test [2] and in test [5] was inactive.

Regarding `NCC1(CC(=O)O)CCCCC1`, the outcome in test [1], in test [2], in test [3] and in test [5] was inactive.

Take `CC(=O)OO`: the outcome in test [1], in test [2], in test [3] and in test [5] was inactive.

For `COc1ccc(C(=O)c2c(C)n(CCN3CCOCC3)c3ccccc23)cc1`, the outcome in test [1], in test [2], in test [3] and in test [5] was inactive.

On to `N[C@@H](Cc1ccc(Oc2cc(I)c(O)c(I)c2)c(I)c1)C(=O)O`, for which the outcome in test [1], in test [2], in test [3], in test [5], in test [6] and in test [7] was inactive.

As to `Cc1c(N)nc([C@H](CC(N)=O)NC[C@H](N)C(N)=O)nc1C(=O)N[C@H](C(=O)N[C@H](C)[C@@H](O)[C@H](C)C(=O)N[C@H](C(=O)NCCc1nc(-c2nc(C(=O)NCCC[S+](C)C)cs2)cs1)[C@@H](C)O)[C@@H](O[C@@H]1O[C@@H](CO)[C@@H](O)[C@H](O)[C@@H]1O[C@H]1O[C@H](CO)[C@@H](O)[C@H](OC(N)=O)[C@@H]1O)c1cnc[nH]1`, the AC50 in test [1] was 195 nM (active) and 1.16 µM (active); in test [2], 98.3 nM (active) and 922 nM (active); in test [3], 86.5 nM (active) and 808 nM (active); in test [5] it was 219 nM (active) and 730 nM (active).

Take `CCN`: the outcome in test [1], in test [2], in test [3] and in test [5] was inactive.

`CCCCCCCCCBr`: the result in test [1], in test [2], in test [4] and in test [5] was inactive.

Regarding `Clc1ccccc1-c1ccccc1Cl`, the outcome in test [1], in test [2], in test [3] and in test [5] was inactive.
